VP16 counter: Gal4-VP16 reporter inhibition counter-screen; Drosophila S2 Gal4-VP16 UAS-luciferase, luminescence, 20 h; Potency, µM (series often up to 53.6 µM), for inactives: at the top dose activity, negative = inhibition, actives largely listed as inhibitors; 310,000 compounds, 3.5% hits; AID 2546;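 note: Gal4-VP16 expression switched on by copper sulfate through the metallothionein promoter; nearly all actives have a fitted effect of over 50% in size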
Luc counter: Kinase-Glo luciferase inhibition (counter-screen); Potency, µM (highest dose often 38.3 µM), inactives show at the highest dose activity change, negative = inhibition, actives largely listed as inhibitors; Kinase-Glo luciferase, ATP luminescence, 8 min; AID 1379; 200,000 compounds, 0.28% hits; Q27757; note: nearly all actives have a fitted effect of over 60% in size
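Compounds were added to a substrate mix at pH 7.2 (50 mM imidazole, 10 uM ATP, within the enzyme's linear range), followed by Kinase-Glo detection reagent; luminescence was measured after 8 minutes at ambient temperature.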
RORgamma inh: blocks mouse ROR gamma transcriptional activity; P51450; Drosophila S2 Gal4-RORgamma UAS-luciferase reporter, 20 h; Potency, µM (highest dose often 53.6 µM), for inactives: at the top dose activity change, negative = inhibition, usual class: inhibitors; 310,000 compounds, 5.4% hits; AID 2551; note: nearly all actives have a fitted effect of over 60% in size
Target sequence (P51450 whole entry, looked up, the tested form may be a part): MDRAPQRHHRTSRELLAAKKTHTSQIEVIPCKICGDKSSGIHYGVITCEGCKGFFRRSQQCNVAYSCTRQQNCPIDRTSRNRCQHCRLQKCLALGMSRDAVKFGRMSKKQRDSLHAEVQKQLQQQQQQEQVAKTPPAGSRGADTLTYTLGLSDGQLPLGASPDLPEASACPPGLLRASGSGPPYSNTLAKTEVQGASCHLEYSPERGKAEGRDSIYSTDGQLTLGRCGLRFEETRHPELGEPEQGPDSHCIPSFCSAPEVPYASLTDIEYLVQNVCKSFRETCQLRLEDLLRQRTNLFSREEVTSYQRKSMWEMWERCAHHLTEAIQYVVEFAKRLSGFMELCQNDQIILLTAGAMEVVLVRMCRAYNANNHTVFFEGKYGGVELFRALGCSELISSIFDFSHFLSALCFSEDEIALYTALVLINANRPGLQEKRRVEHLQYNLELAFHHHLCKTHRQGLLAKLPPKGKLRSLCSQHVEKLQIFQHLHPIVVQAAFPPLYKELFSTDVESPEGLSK
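A Gal4/UAS one-hybrid system in insect cells: metallothionein-promoter Gal4–ROR gamma fusion plus Photinus luciferase reporter. Copper sulfate 700 uM final, 20 hr ambient incubation, luminescent detection after 10 min with reagent.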
Starred values were filed as active, the others as inactive; ? = inconclusive; / = no result shown; ! = not active in a repeat; [ ] = dose if it differs, or a comment. An excerpt weighted towards active compounds, which were near 6.4% of everything screened. Calls come from the whole dose curve; as a rule, active = well fitted curve in the direction sought with a large enough effect; inconclusive = small, poorly fitted or top-dose-only effect, or another doubt; inactive = no such curve, though single readings can be large; an effect the other way counts as inactive or inconclusive. % is set by controls: 0 for no effect and ±100 for the full control effect; potency is the fitted concentration of half-maximal effect.

SMILES	VP16 counter	Luc counter	RORgamma inh
CC(Cc1cccs1)NC(=O)Nc1cccc(Cl)c1 (stereo not given)	5%	1%	32%
Cc1ccccc1-n1c([C@@H]2C[C@H]2c2ccccc2)n[nH]c1=S	?	/	5µM*
CN(C)CCCN(C(=O)c1cc(-c2cccs2)nc2ccccc12)c1nc2c(F)cccc2s1	-23%	/	?
Nc1ccc2nc(-c3ccccc3)sc2c1	?	7.9µM*	8.9µM*
Cc1ccc(-n2c(CNc3ccc(C)c(Cl)c3)n[nH]c2=S)cc1	-17%	-2%	2.5µM*
Cc1ccc(/C(N)=N/OC(=O)c2cccs2)cc1	?	-11%	?
N#CC(C#N)=C1C=CC=CN1/C(=C\c1ccco1)C(=O)c1ccc(-c2ccccc2)cc1	3.2µM*	2%	4µM*
Cn1nc([N+](=O)[O-])nc1Oc1ccccc1F	8%	0%	-13%
COc1ccc(OCc2nnc(SCC(=O)Nc3ccccc3F)o2)cc1	0%	/	-7%
COc1cccc(Cn2c(=O)cnc3cnc(OC)nc32)c1	2%	/	-15%
O=C(NCCCc1ccccc1)c1ccccc1	5%	0%	13%
CCc1nnc(NC(=O)c2cc(-c3ccncc3)nc3ccccc23)s1	-1%	/	-4%
O=C(Nc1ccc(OCC(=O)N2CCOCC2)cc1)c1ccccc1Cl	7.9µM*	/	11µM*
N#C/C(=C\Nc1ccccc1O)c1nc2ccccc2o1	3.5µM*	-2%	?
COc1ccc(NC(=O)CCl)cn1	0%	/	17%
Cc1nsc2nc3c(F)c(F)c(F)c(F)c3cc12	-29%	/	?
CCN(Cc1ccncc1)C(=O)c1cc(COc2c(C)cccc2C)on1	?	/	31%
Cc1c(CC(=O)NCCCC(=O)O)c(=O)oc2cc3c(cc12)CCC(C)(C)O3	7.1µM*	/	5µM*
C/C(=N\NC(=O)c1ccc(NS(=O)(=O)c2cccs2)cc1)c1cccs1	9%	2%	?
O=C(c1cccc(F)c1)N1CCC[C@@]2(CCN(Cc3nccs3)C2)C1	13%	-2%	-17%
Cc1nc2ccc(Br)cn2c(=O)c1Cl	2%	-5%	-26%
O=C(O)CSc1nnc(COc2ccc(Br)cc2)n1-c1ccccc1	1%	/	-1%
CC(NC(=S)NCCCN1CCOCC1)C1CC2CCC1C2 (stereo not given)	?	1%	5.6µM*
CC(CNC(=O)c1cccnc1)NC(=O)c1cccnc1 (stereo not given)	-3%	/	14%
COc1ccc(CCNC(=S)Nc2ccc(C)cc2C)cc1	7.1µM*	-1%	4µM*
SMILES	VP16 counter	Luc counter	RORgamma inh
C=CCN1c2ccccc2[C@]23C[C@@H](C(=O)OC)N(S(=O)(=O)CCCC)C2=NC(C(=O)OC)=C(C(=O)OC)[C@H]13	/	-1%[7.66 µM]	/
CC1(C)CC(=O)C(C=Nc2ccc(N)cc2)=C(O)C1	?	-1%	-8%
CCOC(=O)C(C)Sc1nnc(NC(=O)c2ccc3c(c2)OCO3)s1 (stereo not given)	-21%	0%	10µM*
Cc1ccccc1N=C1NC(=O)CC(c2ccccc2)S1 (stereo not given)	?	-1%	8.9µM*
COc1cc(C(=O)N2CCN(C)C(C)C2)ccc1OC1CCN(C(C)=O)CC1 (stereo not given)	14%	/	9%
CCOCCCNC(=O)C1CCN(S(=O)(=O)c2ccc3nc4c(c(C(=O)O)c3c2)CCCCC4)CC1	-1%	/	-14%
O=C(CC(=O)c1ccccc1)Nc1ccc(Cl)cc1	-8%	/	25%
CCOC(=O)N1CCN(S(=O)(=O)c2ccc(C(=O)N(CCN(C)C)c3nc4ccc(Cl)cc4s3)cc2)CC1	-2%	/	-23%
CN(C)S(=O)(=O)c1ccc(NC(=S)NC(=O)C2CCC2)cc1	-25%	/	?
COc1ccc(-c2sc(Nc3ccccc3)n[n+]2-c2ccc(F)cc2)c(C)c1C	0%	/	?
COc1ccc(C)cc1Nc1n[n+](-c2ccccc2)c(-c2cc(OC)c(OC)cc2Br)s1	?	/	10µM*
CCCCSc1ncnc2[nH]ncc12	-4%	/	-28%
Cc1cccc(C(=O)NC(=S)NCc2cccnc2)c1	?	3%	16µM*
CC1CC(C)CN(C(=O)CCCn2c(=S)[nH]c3ccccc3c2=O)C1 (stereo not given)	13µM*	0%	7.9µM*
Cc1cc(C)n2nc(CNS(=O)(=O)c3ccc(CC(C)C)cc3)nc2n1	3%	/	-1%
Nc1nc(Cl)nc2c1ncn2[C@@H]1O[C@H](CO)[C@H](O)[C@H]1O	/	-2%	/
Cc1cccc(C(=O)Nc2nnc(S(=O)(=O)N(C)Cc3ccco3)s2)c1	-5%	/	-10%
CC1=C(C)/C(=N\OS(=O)(=O)c2ccc(C)cc2)C=CC1=O	2µM*	2%	5µM*
O=C(CN1C(=O)c2ccccc2S1(=O)=O)N1CCCCC1	-3%	/	-11%
O=C1CSC(=S)N1/N=C/c1ccc(C(F)(F)F)cc1	-1%	/	?
C=CCNc1nc2c(c(=O)[nH]c(=O)n2C)n1CCOc1ccccc1	-4%	/	31%
O=C(Nc1cccc([N+](=O)[O-])c1)C1CCN(C(=O)Cc2ccccc2)CC1	0%	/	?
Cc1cc(NC(=O)COC(=O)C2CCN(S(=O)(=O)c3ccc(Cl)cc3)CC2)no1	1%	2%	-12%
CC(C)CCn1c(NCCc2ccccc2)nc2c1c(=O)n(C)c(=O)n2C	?	/	5%
O=C(Cc1ccc(F)cc1)N/N=C/c1ccccn1	11%	1%	-32%

High-throughput results: PubChem BioAssay, National Center for Advancing Translational Sciences (NCATS)
